Test results from PubChem BioAssay (EPA / NIEHS).
Inconclusive results are not listed. Active and inactive are the calls of the source. Rule for the calls: active = hit-call score of the fitted dose curve at least 0.9, where 1 is the maximum; inconclusive = response in the unintended direction; inactive = score below 0.9.

Experiments:
[1] = system: zebrafish Estrogen Receptor (ER2a), gene 317734; experiment: ATG_zfER2a_XSP2: Attagene TRANS-FACTORIAL Multi-Species (XSP2) HepG2 Assay for zebrafish Estrogen Receptor (ER2a) (AID 2283818);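 note: hits raise reporter mRNA so AC50 reflects activation of zebrafish ER2a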
Summary of the method: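 Multiplexed trans-reporter readout: RT-PCR then capillary electrophoresis of reporter transcripts after 24 h compound treatment. Human HepG2 carries transfected zebrafish ER2a-Gal4 chimera; 3 nM 6-alpha-fluorotestosterone plus 1.5 nM norgestrel present. Induction scored against DMSO.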

[2] = system: chicken Androgen Receptor (AR), gene 422165; experiment: ATG_chAR_XSP2: Attagene TRANS-FACTORIAL Multi-Species (XSP2) HepG2 Assay for chicken Androgen Receptor (AR) (AID 2283819);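 note: hits raise reporter mRNA above DMSO so potency is for activation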
Method: (§1) ATG_XSP2_multi-species_TRANS is a cell-based, multiplexed assay created by modifying the existing Attagene TRANS-FACTORIAL system to include a panel of nuclear receptors from some or all the following species: human (Homo sapiens), mouse (Mus musculus), frog (Xenopus laevis), zebrafish (Danio rerio), chicken (Gallus gallus), and turtle (Chrysemys picta). The ECOTOX-FACTORIAL format uses HepG2, a human liver cell line, with measurements taken at 24 hours after chemical dosing in a 24-well plate. Xsp2 included 3 nM 6-alpha-fluorotestosterone and 1.5 nM norgestrel to stimulate the androgen receptor.ATG_chAR_XSP2 is one of 29 assay components measured or calculated from the ATG_XSP2_multi-species_TRANS assay. It is designed to make measurements of mRNA induction, a form of inducible reporter, as detected with fluorescence intensity signals by Reverse transcription polymerase chain reaction (RT-PCR) and Capillary electrophoresis technology.The assay endpoint ATG_chAR_XSP2 was analyzed in the positive analysis fitting direction relative to DMSO as the negative control and baseline of activity. […] Furthermore, this assay endpoint can be referred to as a primary readout, because this assay has produced multiple assay endpoints where this one serves a reporter gene function. […]

[3] = system: frog Estrogen Receptor (ER), gene 398734; experiment: ATG_frER1_XSP2: Attagene TRANS-FACTORIAL Multi-Species (XSP2) HepG2 Assay for frog Estrogen Receptor (ER) (AID 2283821);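 note: hits raise reporter mRNA above DMSO baseline so potency means agonist or activator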
Summary of the method: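 Reporter mRNA induction, detected as fluorescence after RT-PCR and capillary electrophoresis, is the endpoint; activity is fitted upward against DMSO. Cells are human liver HepG2 carrying transfected NR-Gal4 chimeras with GAL4-UAS-driven reporters, harvested 24 h post-dosing.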

[4] = system: zebrafish Estrogen Receptor (ER2b), gene 317733; experiment: ATG_zfER2b_XSP2: Attagene TRANS-FACTORIAL Multi-Species (XSP2) HepG2 Assay for zebrafish Estrogen Receptor (ER2b) (AID 2283823);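 note: fitted upward as reporter gain over DMSO so potency reflects activation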
Summary of the method: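 Transcriptional induction measured as reporter mRNA (RT-PCR, fluorescent capillary electrophoresis) in transiently transfected HepG2 cells after 24 h dosing; DMSO served as negative control and baseline.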

[5] = system: frog Androgen Receptor (AR), gene 399456; experiment: ATG_frAR_XSP2: Attagene TRANS-FACTORIAL Multi-Species (XSP2) HepG2 Assay for frog Androgen Receptor (AR) (AID 2283824);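 note: reporter mRNA from GAL4-UAS units driven by Xenopus AR-Gal4 chimera; actives raise reporter signal above DMSO so AC50 reflects agonist-like induction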
Summary of the method: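 Reporter transcript induction, read by RT-PCR with fluorescent capillary electrophoresis, in human liver HepG2 cells carrying an exogenous Xenopus AR-Gal4 fusion and GAL4-driven reporters; chemical exposure 24 hours, activity scored upward against DMSO controls.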

[6] = biological target: Estrogen receptor (Homo sapiens) (UniProt P03372); experiment: ATG_hERa_XSP2: Attagene TRANS-FACTORIAL Multi-Species (XSP2) HepG2 Assay for human Estrogen Receptor (ERa) (AID 2283827)
Summary of the method: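 Trans-activation of exogenous human ERa-Gal4 chimera read in HepG2 as reporter transcript after 24 h exposure; medium included 3 nM 6-alpha-fluorotestosterone and 1.5 nM norgestrel. Quantified by RT-PCR with capillary electrophoresis, positive-direction fitting against DMSO.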

[7] = system: frog Estrogen Receptor (ER2), gene 100174814; experiment: ATG_frER2_XSP2: Attagene TRANS-FACTORIAL Multi-Species (XSP2) HepG2 Assay for frog Estrogen Receptor (ER2) (AID 2283828)
Method: as §1, with “receptor.ATG_frER2_XSP2” for “receptor.ATG_chAR_XSP2”, “ATG_frER2_XSP2” for “ATG_chAR_XSP2”

[8] = biological target: Peroxisome proliferator-activated receptor gamma (Homo sapiens) (UniProt P37231); experiment: ATG_hPPARg_XSP2: Attagene TRANS-FACTORIAL Multi-Species (XSP2) HepG2 Assay for human Peroxisome Proliferator-activated Receptor gamma (PPARg) (AID 2283829);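 note: actives raise reporter mRNA above DMSO so AC50 reflects PPARg activation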
Summary of the method: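 Human HepG2 cells carried transiently transfected Gal4 reporter units and were treated with chemical for 24 h alongside androgen-receptor stimulants (3 nM 6-alpha-fluorotestosterone, 1.5 nM norgestrel). Reporter transcripts were detected by RT-PCR with capillary electrophoresis, analysed in the positive direction against DMSO.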

[9] = biological target: Nuclear receptor subfamily 1 group I member 2 (Mus musculus) (UniProt O54915); experiment: ATG_mPXR_XSP2: Attagene TRANS-FACTORIAL Multi-Species (XSP1) HepG2 Assay for mouse Pregnane X Receptor (PXR) (AID 2283831)
Summary of the method: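 Fluorescence signals from capillary electrophoresis of RT-PCR-amplified reporter mRNA give the readout, gain-of-signal versus DMSO. Transfected HepG2 cells, 24 h dosing, medium contained 3 nM 6-alpha-fluorotestosterone and 1.5 nM norgestrel.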

[10] = biological target: zebrafish Thyroid Hormone Receptor alpha (TRa), thraa (gene 30670) (UniProt Q98867); experiment: ATG_zfTRa_XSP2: Attagene TRANS-FACTORIAL Multi-Species (XSP1) HepG2 Assay for zebrafish Thyroid Hormone Receptor alpha (TRa) (AID 2283832);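 note: actives raise zebrafish TRa-Gal4 reporter transcript above DMSO baseline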
Summary of the method: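 Chimeric zebrafish TRa-Gal4 activity read in transfected human HepG2 as GAL4-UAS reporter transcripts, 24 h post-dose, via RT-PCR with labeled primer extension and capillary electrophoresis. Medium also carries 3 nM 6-alpha-fluorotestosterone and 1.5 nM norgestrel; DMSO baseline.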

Peroxisome proliferator-activated receptor gamma (Homo sapiens), sequence (P37231 whole entry, looked up, the tested form may be a part): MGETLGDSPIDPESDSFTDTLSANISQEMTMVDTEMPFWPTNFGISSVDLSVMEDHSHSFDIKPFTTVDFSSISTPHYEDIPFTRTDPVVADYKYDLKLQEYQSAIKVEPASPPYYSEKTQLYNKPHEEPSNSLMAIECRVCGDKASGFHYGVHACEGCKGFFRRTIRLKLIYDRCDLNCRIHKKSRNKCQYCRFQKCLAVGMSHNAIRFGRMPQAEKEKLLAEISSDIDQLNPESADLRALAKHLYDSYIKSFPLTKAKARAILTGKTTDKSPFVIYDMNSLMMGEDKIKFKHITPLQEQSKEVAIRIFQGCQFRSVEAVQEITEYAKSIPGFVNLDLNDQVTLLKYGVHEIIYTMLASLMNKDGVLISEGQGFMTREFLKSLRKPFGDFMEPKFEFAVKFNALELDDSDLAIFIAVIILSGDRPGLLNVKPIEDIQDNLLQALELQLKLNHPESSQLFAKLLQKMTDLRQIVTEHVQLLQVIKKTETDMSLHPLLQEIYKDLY
Nuclear receptor subfamily 1 group I member 2 (Mus musculus), sequence (O54915 whole entry, looked up): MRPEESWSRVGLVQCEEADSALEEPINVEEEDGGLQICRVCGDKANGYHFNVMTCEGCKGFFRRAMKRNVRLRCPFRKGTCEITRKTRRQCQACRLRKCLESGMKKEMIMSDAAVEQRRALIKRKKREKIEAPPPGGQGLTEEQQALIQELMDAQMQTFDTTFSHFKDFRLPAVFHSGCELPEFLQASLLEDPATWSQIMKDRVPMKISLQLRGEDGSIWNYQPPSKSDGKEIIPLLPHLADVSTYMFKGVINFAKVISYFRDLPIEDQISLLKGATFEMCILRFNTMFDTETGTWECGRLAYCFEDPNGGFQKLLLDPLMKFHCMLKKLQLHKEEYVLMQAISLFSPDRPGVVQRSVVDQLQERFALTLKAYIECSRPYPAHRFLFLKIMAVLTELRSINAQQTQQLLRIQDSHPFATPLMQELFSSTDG
zebrafish Thyroid Hormone Receptor alpha (TRa), thraa (gene 30670), sequence (Q98867 whole entry, looked up, the tested form may be a part): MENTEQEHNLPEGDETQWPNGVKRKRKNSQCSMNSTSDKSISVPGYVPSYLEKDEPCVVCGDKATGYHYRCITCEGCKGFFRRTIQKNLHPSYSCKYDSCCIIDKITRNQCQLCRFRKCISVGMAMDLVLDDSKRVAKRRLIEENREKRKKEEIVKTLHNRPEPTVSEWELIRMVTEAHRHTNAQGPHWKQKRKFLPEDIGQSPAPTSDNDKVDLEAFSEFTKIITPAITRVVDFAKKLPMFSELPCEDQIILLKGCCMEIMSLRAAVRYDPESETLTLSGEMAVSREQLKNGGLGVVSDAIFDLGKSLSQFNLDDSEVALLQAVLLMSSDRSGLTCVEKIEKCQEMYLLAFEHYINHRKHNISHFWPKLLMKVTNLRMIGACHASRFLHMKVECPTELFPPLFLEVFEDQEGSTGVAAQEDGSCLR
Estrogen receptor (Homo sapiens), sequence (P03372 whole entry, looked up, the tested form may be a part): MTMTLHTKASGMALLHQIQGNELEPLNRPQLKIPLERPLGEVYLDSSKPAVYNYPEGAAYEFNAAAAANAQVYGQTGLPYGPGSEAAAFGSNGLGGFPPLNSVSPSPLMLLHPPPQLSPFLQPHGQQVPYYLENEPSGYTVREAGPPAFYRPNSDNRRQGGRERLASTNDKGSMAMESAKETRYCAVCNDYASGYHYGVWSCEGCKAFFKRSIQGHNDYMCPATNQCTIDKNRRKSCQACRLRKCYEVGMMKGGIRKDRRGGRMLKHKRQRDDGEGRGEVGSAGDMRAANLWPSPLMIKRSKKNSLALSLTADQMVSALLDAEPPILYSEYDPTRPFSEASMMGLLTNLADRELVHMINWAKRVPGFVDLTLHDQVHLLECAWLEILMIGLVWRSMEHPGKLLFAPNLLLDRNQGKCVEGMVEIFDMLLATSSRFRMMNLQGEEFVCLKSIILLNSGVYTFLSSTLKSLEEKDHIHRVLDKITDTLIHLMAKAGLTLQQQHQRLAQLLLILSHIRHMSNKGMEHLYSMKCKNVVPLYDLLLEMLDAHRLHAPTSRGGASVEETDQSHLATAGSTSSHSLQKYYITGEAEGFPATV

For `O=C(c1ccccc1)c1ccc(O)cc1O`, the AC50 [1] was 4680 nM (active), the outcome [2] was “inactive” and the AC50 [3] was 3760 nM (active). The AC50 [4] was 5040 nM (active), the outcome [5] was “inactive” and the AC50 [6] was 2310 nM (active). For the same compound, the AC50 [7] was 2730 nM (active), the outcome [8] was “inactive” and the outcome [9] was “inactive”. For the same compound, the outcome [10] was “inactive”.
With `C[C@]12CC[C@H]3C(=CCc4cc(O)ccc43)[C@@H]1CCC2=O` the AC50 [1] was 14.7 nM (active), the AC50 [3] was 15.9 nM (active) and the AC50 [4] was 25.8 nM (active). For the same compound, the AC50 [7] was 22.8 nM (active) and the outcome [8] was “inactive”.
